Screens: PubChem BioAssay, several laboratories
Sampled rows, rich in hits. Any-hit rate of the full collection: about 1.3%.
LRH-1 inv ag: inverse agonists of human LRH-1 (NR5A2). HEK293T StAR-luciferase reporter, LRH-1 transfected, 24 h. O00482. hit rate 0.13% among 360,000. inhibition, % at 3.6 µM. AID 602396;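 active = inhibition above the mean inhibition of all tested compounds plus 3 SD, cut at about 73% in these data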;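 note: 0% = DMSO wells and 100% = reporter-only cells lacking LRH-1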
SRC2 inh: human SRC2 (NCOA2) inhibition; Q15596; HEK293 GAL4-SRC2 luciferase reporter, luminescence; inhibition, % at 9 µM; hit rate 0.17% among 370,000; AID 651957;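 active = inhibition above the mean inhibition of all tested compounds plus 3 SD, set per campaign, cut at about 52% in these data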;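 note: 0% = DMSO treated cells and 100% = cells given Gossypol at 36 µM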
SRC1 inh: human NCOA1 inhibition; Q15788; HEK293 GAL4-SRC1 luciferase reporter, luminescence; inhibition, % at 3.6 µM; hit rate 0.12% among 360,000;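 active = inhibition above the campaign mean plus 3 SD, with each screening campaign given its own cutoff, cut at about 60% in these data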;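 note: 0% = DMSO treated cells and 100% = gossypol at 36 µM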
NR2F2 inh: NR2F2 (human) inhibition, primary screen | inhibition, % at 8.6 µM | P24468 | HEK293T NGFI-A luciferase reporter, luminescence | hit rate 0.7% among 370,000 | AID 686940;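 active = inhibition above a per-plate cutoff, mean inhibition of test wells between control levels plus 3 SD, cut at about 38% in these data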;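 note: cells cotransfected with COUP-TFII expression vector driving the NGFI-A reporter; 0% = median of COUP-TF2 test wells and 100% = reporter-only cells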
SRC3 inh: inhibitors of human steroid receptor coactivator 3 (SRC3) | Q9Y6Q9 | HEK293 GAL4-SRC3 luciferase reporter, luminescence | inhibition, % at 3.6 µM | hit rate 0.17% among 360,000;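 active = inhibition above a per-campaign cutoff, the mean of all compounds plus 3 SD, cut at about 60% in these data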;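 note: 0% = DMSO-treated cells and 100% = gossypol-treated cells at 36 µM; higher means less SRC3-driven luciferase light from the GAL4 reporter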
Gli-Sufu block: antagonists of Gli-Sufu signaling | Sufu-KO-LIGHT fibroblasts, Gli luciferase reporter luminescence | inhibition, % at 5 µM | hit rate 0.74% among 340,000 | AID 588413;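 active = inhibition above about 55%, limit read from the data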;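 note: 0% = DMSO-treated cells and 100% = wells with medium but no cells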
VP16 Luc counter: VP16 inhibition counter-screen for COUP-TFII; shares compounds with NR2F2 inh; HEK293 Gal4-VP16 luciferase reporter, luminescence; inhibition, % at 8.5 µM; hit rate 25% among 2,500; AID 687007; in the data active = inhibition above about 13%
NR2F2 inh conf: COUP-TFII (NR2F2) inhibition, confirmation assay; shares compounds with NR2F2 inh; HEK293 NGFI-A luciferase reporter, luminescence; inhibition, % at 8.5 µM; hit rate 45% among 2,500;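 active = mean inhibition over three repeats above a set limit taken from the earlier primary screen, cut at about 38% in these data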;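 note: 100% = cells given the luciferase reporter alone without the COUP-TF2 vector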
* marks the source's active call; other numbers are inactive results; · = no result given; ! = not active in a repeat.

SMILES	LRH-1 inv ag	SRC2 inh	SRC1 inh	NR2F2 inh	SRC3 inh	Gli-Sufu block	VP16 Luc counter	NR2F2 inh conf
CCOC(=O)/C=C1/N(C)c2ccccc2C1(C)C	-6	9	16	2	12	-3	·	·
CN1C(=O)C2(C(C#N)=C(N)N(c3cc(Cl)cc(Cl)c3)C3=C2C(=O)CCC3)c2ccccc21 (centres undefined)	9	7	6	43*	33	8	-16	26
CCOc1ccc(-c2cc(CCCC(=O)NCc3ccco3)no2)cc1	9	60*	-3	43*	-20	41	-5	-14
COc1ccc(Cl)cc1NS(=O)(=O)c1cccc(C(=O)NC2CCN(Cc3ccccc3)CC2)c1	33	27	-3	48*	30	11	17*	33
O=C(CCc1ccc(S(=O)(=O)NCCc2ccccc2)cc1)N1CCN(Cc2ccc3c(c2)OCO3)CC1	30	22	20	55*	20	·	10	33
COc1ccc(-n2c(SCC(=O)Nc3ccc(Oc4ccccc4)cc3)nnc2-c2ccc(C)cc2)cc1	·	8	·	-1	·	·	·	·
N#CCc1ccc(NC(=O)c2ccc(CN3CCc4ccccc4C3)cc2)cc1	21	5	9	56*	7	2	0	56*
Cc1ccc(-n2c(SCc3c(Cl)cccc3Cl)nnc2-c2ccco2)cc1	·	-5	·	5	·	·	·	·
COc1cccc2c1C(=O)c1c(O)c3c(c(O)c1C2=O)C[C@](O)(C(C)=O)C[C@H]3O[C@@H]1C[C@@H](N)[C@@H](O)[C@@H](C)O1	99*	47	-165	55*	-105	56*	36*	47*
CCC(C)c1ccc(NC(=O)CSc2nnc(-c3cccc(C)c3)n2C)cc1 (centres undefined)	·	-1	·	-29	·	·	·	·
CCOC(=O)CNC(=O)CSc1nc(-c2ccc(C)cc2)ns1	-9	2	-8	4	-1	-18	·	·
O=C(Nc1ccc(S(=O)(=O)N2CCCC2)cc1)c1ccc(OCC2CCCO2)cc1 (centres undefined)	24	22	-16	38*	-5	2	-2	17
Nc1ccc(-c2cc3ccccc3c(=O)o2)cc1	-20	74*	19	73*	26	31	42*	34
COc1ccc(C(=O)OCC(=O)c2ccc(C3CCCCC3)cc2)cc1	-9	-23	-17	4	-10	-5	·	·
C=CCOc1ccc(CN(C)C(=O)c2ccc(CNS(=O)(=O)c3ccc(C)c(C)c3)cc2)cc1	11	30	-10	41*	14	15	0	29
CCOC(=O)c1cc2c(C)n(-c3ccc(C)cc3)c(C)c2ccc1=O	-20	-12	-30	41*	-31	-31	-137	-19
COc1ccc(C(=O)c2[nH]c(N)c(C(=O)c3ccccc3)c2-c2ccc(OC)c(OC)c2)cc1	·	·	·	0	·	·	·	·
COc1ccc(OCC(O)CNC(C)c2ccccc2)cc1 (centres undefined)	6	-4	-10	16	-7	6	·	·
COc1ccc(-[n+]2c(C)cc(/C=C3\Sc4ccccc4N3C)cc2C)cc1	98*	-89	71*	82*	75*	·	-35	67*
CCOC(=O)Cc1csc(NC(=O)/C=C/c2ccc(Cl)cc2)n1	-14	-2	-1	44*	-11	-15	-66	5
C=C1C(=O)[C@]23C[C@H]1CC[C@H]2[C@]1(C)CCC[C@@](C)(C(=O)OC)[C@H]1C[C@@H]3O	·	84*	·	94*	·	·	71*	60*
OCCCNc1ncnc2[nH]ncc12	6	-1	1	10	-5	1	·	·
COC(=O)[C@H]1[C@@H](O)[C@@]2(O)c3c(OC)cc(OC)cc3O[C@@]2(c2ccc(OC)cc2)[C@@H]1c1ccc(F)cc1	·	62*	·	84*	·	·	5	65*
COC(=O)c1ccc(-c2nc3cc(N)ccc3o2)cc1	29	42	-40	41*	-13	4	22*	-11
O=C(Nc1ccc(Oc2cccc(C(F)(F)F)c2)nc1)c1ccco1	8	20	-13	2	21	-2	·	·
Cc1ccc(C(=O)N/N=C/c2cc(Br)ccc2O)cn1	-6	28	13	-11	23	19	·	·
